Assay results reported in PubChem BioAssay AID686979 (National Center for Advancing Translational Sciences (NCATS), 2013).
The campaign covered roughly 420,000 compounds. About 50,000 (12%) were called active. Another 26% or so got no clear call; they are omitted. Only a selection was taken, and actives are over-represented in it overall. Values without a mark were called inactive. Calls follow the shape of the dose curve; as a rule, active = well fitted inhibition curve with a large enough effect; inconclusive = small, poorly fitted or top-dose-only effect; inactive = flat fitted curve, though single readings scatter.

Test: qHTS for Inhibitors of human tyrosyl-DNA phosphodiesterase 1 (TDP1): qHTS in cells in presence of CPT; also: nearly all actives have a fitted effect of over 55% in size
Conditions: chicken DT40 Tdp1-/-;hTDP1 cells + 20 nM CPT, ATP luminescence, 48 h; series mostly up to 46.2 µM; activity change, negative = growth inhibition: at the top concentration
How it was run: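 Cell growth measured by CellTiter-Glo luminescence after a minimum 48 h, 37 C compound exposure with 20 nM CPT in Tdp1-knockout DT40 cells stably expressing hTDP1, seeded 400/well; qHTS titration format.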
% is scaled to controls: 0 for no effect and ±100 for the full control effect; potency is read from the fitted curve at half-maximal effect.

Row | Compound | activity change, negative = growth inhibition [%] | Potency
1 | Cc1ccc(C(=O)Nc2ccn(C)n2)cc1 | 6.62 | 
2 | Cc1nnc(SCc2nc3ccccc3nc2C)s1 | -1.33 | 
3 | COc1ccc(C(CC(=O)Nc2ccc(C)cc2)NC(=O)C(F)(F)F)cc1 (stereo not given) | 3.04 | 
4 | Cn1nc(C(F)(F)F)c2cc(C(=O)N3CCOCC3)sc21 | 6.01 | 
5 | CCOc1ccc(C2C(C#N)=C(N)N(N(C)C)C3=C2C(=O)CCC3)cc1 (stereo not given) | -4.52 | 
6 | COc1ccc(CNC(=O)C2CCN(C(=O)c3ccccc3)CC2)cc1 | -10.8 | 
7 | O=C1CCCc2c1nc(-c1cccc(Cl)c1)n2O | -22.1 | 
8 | CCN1CCN(C(=O)CSc2ccc(C)cc2)CC1 | 12.1 | 
9 | CCOc1cc(CNCc2ccccn2)ccc1OCC(=O)NC(C)(C)C | -87.9 | 
10 | Cc1ccc(O)c(-c2cc(C(=O)Nc3c(C)n(C)n(-c4ccccc4)c3=O)[nH]n2)c1 | 4.26 | 
11 | Cc1coc2c1c(C)cc1oc(=O)c(CC(=O)NCC(=O)N[C@H](C(=O)O)C(C)C)c(C)c12 | -0.893 | 
12 | CN(CC(=O)Nc1ccc(F)cc1)CC(=O)N1CCCCC1 | 4.19 | 
13 | COc1ccc(C(=O)CC(=O)c2ccc(C)cc2)c(O)c1 |  | 4.61 µM (active)
14 | CC(=O)c1ccc(-c2nnc(CCC(=O)N(C)Cc3cnc4ccccn34)o2)s1 | 0.834 | 
15 | CCSC1=NCCN1C(=O)c1ccc(S(=O)(=O)N(CC)CC)cc1 | 9.95 | 
16 | Cc1ccc(-c2noc(CSc3nnc(-c4ccc(Cl)cc4)n3C)n2)cc1 |  | 18.4 µM (active)
17 | CSc1nc2ccc(S(=O)(=O)N3CCc4ccccc43)cc2s1 |  | 16.4 µM (active)
18 | COc1ccccc1OCc1nnc(SCC(N)=O)n1-c1ccccc1 | 12.4 | 
19 | CCOC(=O)c1c(NC(=O)c2cccs2)sc(C)c1C | 6.74 | 
20 | CN(C)C(CNC(=O)c1ccc(S(=O)(=O)NCc2ccco2)cc1)c1ccccc1 (stereo not given) | -18.1 | 
21 | COc1ccccc1N1CCN(Cc2ccc(OC)c3ccccc23)CC1 |  | 16.4 µM (active)
22 | O=C(CSc1nnnn1-c1ccccc1)NCc1ccco1 | -15.8 | 
23 | O=C(NCc1ccccc1)C1CCCN(c2nc3ccsc3c(=O)s2)C1 (stereo not given) | 2.51 | 
24 | CCc1ccc(C(=O)NC(=S)Nc2ccccc2N2CCOCC2)cc1 | -29.2 | 

Row | Compound | activity change, negative = growth inhibition [%] | Potency
25 | CN(Cc1ccccc1)C(=O)COc1ccccc1 | -19.8 | 
26 | CC1(C)S[C@@H]2[C@H](N=CN3CCCCCC3)C(=O)N2[C@H]1C(=O)O | -15.7 | 
27 | COc1cccc(N(CC(=O)NCc2ccccc2)C(=O)CCC(=O)Nc2nccs2)c1 | -20.2 | 
28 | O=C(NCc1ccc(Cl)cc1)c1ccc2c(c1)nnn2C1CCCC1 | -26.8 | 
29 | CCCOC(=O)c1c(NC(=O)c2cc3nc(-c4ccc(OC)cc4)cc(C(F)(F)F)n3n2)sc2c1CCCC2 | -5.48 | 
30 | Cc1ccc(C(=O)N(CC(=O)NC2CCCC2)c2ccc(F)cc2)s1 | -1.84 | 
31 | CCCCC(NC(=O)c1cccc(Br)c1)C(=O)O (stereo not given) |  | inactive
32 | CCOC(=O)C1=C(CC)Nc2ccccc2N=C1NC(=O)c1cccc(S(=O)(=O)N2CCCC2)c1 | -21.8 | 
33 | CCCN(CCC)CCNC(=O)Cn1cnc2sc(C)c(S(=O)(=O)N3CCC(C)CC3)c2c1=O |  | inactive
34 | COCCN1C(=O)N[C@@H](c2ccccc2)C(C(=O)OC)=C1C | -14.8 | 
35 | COc1ccc(CCN2C(=O)CC(N3CCC(C(N)=O)CC3)C2=O)cc1OC (stereo not given) |  | 25.9 µM (active)
36 | O=C(NCCc1c[nH]c2ccc(Cl)cc12)c1ccc([N+](=O)[O-])cc1 | -0.327 | 
37 | N=c1n(Cc2ccc(Cl)cc2)c2ccccc2n1CC(O)c1ccco1 (stereo not given) |  | 7.31 µM (active)
38 | O=C(Nc1ccc(N2CCOCC2)cc1)c1cccc(S(=O)(=O)N2CCOCC2)c1 | -10 | 
39 | CCCCn1c(=O)c2oc3ccccc3c2n(CC(=O)Nc2ccccc2OC)c1=O | -0.588 | 
40 | CC1CCN(C(=O)CCNC(=O)c2ccccc2)CC1 | -0.49 | 
41 | O=C(O)c1ccc(S(=O)(=O)N2CCOCC2)o1 | 2.34 | 
42 | CCOC(=O)c1ccc(NC(=O)CSc2nc3c([nH]c4ccccc43)c(=O)n2C)cc1 |  | 8.2 µM (active)
43 | Cc1nnsc1C(=O)Nc1cccc(Cl)c1C | 10.8 | 
44 | Cc1ccc(SCC(=O)N2CCN(c3ccc(F)cc3)CC2)cc1 | -23 | 
45 | Cc1ccccc1-c1nc2cc(NC(=O)c3cccc(OCCC(C)C)c3)ccc2o1 |  | 23.1 µM (active)
46 | NC(=O)C1=C[C@@H](c2csc3ccccc23)C[C@@H](OCc2ccc(CO)cc2)O1 |  | 25.9 µM (active)
47 | CC(=O)Nc1ccc(S(=O)(=O)N2CCN(CCCOc3cc(C)ccc3C)CC2)cc1 |  | 25.9 µM (active)
48 | CCOc1ccc(CNC(=O)C2CCCN(c3nnc(C)c4c(C)n(-c5ccccc5)nc34)C2)cc1 (stereo not given) |  | 13 µM (active)

Row | Compound | activity change, negative = growth inhibition [%] | Potency
49 | COCCn1c(SCC(=O)Nc2ccccc2F)nc2c(c1=O)SCC2 | -16.1 | 
50 | CCOC(=O)c1c(C)n(C)c2ccc(OC)c(NC(=O)CN3CCC4(CC3)OCCO4)c12 |  | inactive
51 | Cc1ccc(NC(=O)c2cc([N+](=O)[O-])ccc2Cl)c(O)c1 | 7.21 | 
52 | CSc1ccccc1OCc1cc(C(=O)N2C[C@H]3CC[C@H]2C3)no1 | -14.9 | 
53 | O=C(CCC(=O)NNc1nc2ccccc2c2nc(-c3ccccc3)nn12)NCCCN1CCCC1=O |  | inactive
54 | COc1cccc(OC)c1C(=O)Nc1ccc2c(c1)n(C)c(=O)n2C | 15.1 | 
55 | COCC1CCN(C(=O)c2ccc3oc(Cc4ccccc4)nc3c2)C1 (stereo not given) | 1.38 | 
56 | O=C(C1CCN(Cc2ccc(Cl)cc2)CC1)N1CCN(Cc2ccc3c(c2)OCO3)CC1 |  | 23.1 µM (active)
57 | COc1ccc(N2C(=O)CC(SC(C)C)C2=O)cc1 (stereo not given) | -5.56 | 
58 | O=C(Cn1cnc2c(oc3ccccc32)c1=O)Nc1ccc(OC(F)(F)F)cc1 | -14.7 | 
59 | COc1ccccc1N1CCN(c2nc(C)cc(=O)[nH]2)CC1 | 19.5 | 
60 | O=C(Nc1ccc2c(c1)OCO2)c1ccc(N2C(=O)c3ccccc3C2=O)cc1 | -4.6 | 
61 | Cc1ccc(S(=O)(=O)N2CCN(C(=O)N3CCOCC3)CC2)c(C)c1 | -2.43 | 
62 | CN(C)CCCOc1ccc(-c2ccc3nccn3c2)cn1 | 11.3 | 
63 | CCn1c(/C=C/c2ccc([N+](=O)[O-])o2)nc2ccccc2c1=O |  | 1.3 µM (active)
64 | N/C(=N\OC(=O)CC1CCCCC1)c1ccccc1 | 3.6 | 
65 | CN(C)c1ccc(-c2nnc(-c3cccnc3)o2)cc1 | -14.5 | 
66 | CCCCCn1nnnc1-c1nc2cc3ccccc3cc2[nH]c1=O |  | 4.11 µM (active)
67 | CCN(CC)CCNS(=O)(=O)c1ccc(/C=C/C(=O)O)cc1 | -6.79 | 
68 | COc1ccc(NC(=O)COC(=O)c2n[nH]c3ccccc23)c(OC)c1 | -22.8 | 
69 | Cc1ccc2c(O)c(Cc3ccccc3)c(=O)[nH]c2n1 | -7.61 | 
70 | O=Cc1cn(-c2ccccc2)nc1-c1ccccn1 | -24 | 
